Measured values: PubChem BioAssay (EPA / NIEHS)
Active and inactive are the calls of the source. The calls were made as follows: active = hit-call score of the fitted dose curve at least 0.9, where 1 is the maximum; inactive = score below 0.9.

Read-out: Fatty Acid-Binding Protein 1 (FABP1), FABP1 (gene 2168)
Assay: LTEA_HepaRG_FABP1: Life Technologies and Expression Analysis (LTEA) Assay for Fatty Acid-Binding Protein 1 (FABP1) using HepaRG (AID 2283494)
Conditions: mRNA level, 48 h; actives raise or lower the signal
Description: LTEA_HepaRG is a cell based, multiplexed-readout assay that uses HepaRG, a human liver cell line, with measurements taken at 48 hours after chemical dosing on a 96-well plate.LTEA_HepaRG_FABP1 is one of 102 assay component(s) measured in the LTEA HepaRG cell culture assay. It is a marker of Steatosis.Data from the assay component LTEA_HepaRG_FABP1 was analyzed into 1 endpoint. This assay endpoint, LTEA_HepaRG_FABP1, was analyzed with bidirectional fitting relative to DMSO as the negative control and baseline of activity. Using a type of inducible reporter, measures of mRNA induction for gain or loss-of-signal activity can be used to understand regulation of transcription factor activity. To generalize the intended target to other relatable targets, this assay endpoint is annotated to the transporter intended target family, where the subfamily is fatty acid carrier protein.
A total of 1060 chemcials from the ToxCast library were tested in eight-point concentration-response experiments. Cell culture and cytotoxicity assays were conducted at Thermo Fisher Scientific's Custom Services facility (Madison, WI). A single lot of human HepaRG cells (Thermo Fisher Scientific, Frederick, MD) was used for the cell culture experiments. 96-well format collagen type I coated plates of human HepaRG cells were prepared using established methods. Briefly, cryopreserved HepaRG cells were thawed, plated at a density of approximately 100,000 cells/well in HepaRG Thaw, Plate, and General Purpose media (HPRG770, Thermo Fisher Scientific), and incubated for 48 hours. 0.5% DMSO was selected as vehicle control to balance the requisite need of DMSO in HepaRG cultures to maintain differentiation (for example, baseline metabolism, proportions of hepatocytes vs. cholangiocytes), while enabling further hepatic receptor pathway activation (for example, PXR and CAR) in response to chemical exposure. 48 hours after plating, the culture medium was replaced with HepaRG Serum-Free Incudtion Media. Cells were exposed to each test chemical in duplicate and maintained in CO2 incubators for another 48 hours. Chemical plates were thawed to room temperature and 200x concentrations of treatment groups were prepared. 8-point conentration-reponse curves were made with the highest exposure at 100 uM, followed by half-log dilutions, all in 0.5% DMSO. Each test plate contained variouse controls, induction positive controls (1mM phenobarbital), cytotoxicity positive controls ([…] aflatoxin B1), vehicle controls (0.5% DMSO), and total lysis controls (0.5% DMSO). Cell morphology images were taken using an Essen IncuCyte FLR automated microscope, with six 96-well plates imaged in about 24 minutes. Images were captured and exported and JPEG files. Spent culture media was transfered to black-well plates for the LDH assay, and remaining media was sorted at -80 C for later use. Cells were treated with RLT buffer and frozen until shipped for gene expression analysis. Total RNA was isolated from the cell suspension in 75 uL of Buffer RLT (Qiagen, Germantown, MD 20874) by Quintiles/Expression Analysis (Durham, NC) using a custom isolation procedure. Total RNA from each plate well was transferred to a preamplification plate. Fluidigm's 96.96 Dynamic ArrayTM (Fluidigm, Amsterdam, the Netherlands) technology was used for gene expression analyses by quantitative reverse transcription polymerase chain reaction (qRT-PCR, performed by Quintiles/Expression Analysis, Durham, NC)89. Standard TaqManTM Assays (Applied Biosystems/ThermoFisher Scientific, Foster City, CA) were used to assess the expression of 93 genes selected based on their selectivity and sensitivity to important hepatic receptors known to be modulated by environmental chemicals; importance in human hepatocyte functionality; and hepatotoxicity. […]

| SMILES | outcome | AC50 |
| --- | --- | --- |
| O=C(O)c1cccnc1 | inactive |  |
| CN(C)C(=O)NC1(c2ccccc2)CCN(CCC[C@]2(c3ccc(Cl)c(Cl)c3)CCCN(C(=O)c3ccccc3)C2)CC1 |  | 20.5 µM (active) |
| CC(=O)O[C@]1(C(C)=O)CC[C@H]2[C@@H]3C=C(Cl)C4=CC(=O)[C@@H]5C[C@@H]5[C@]4(C)[C@H]3CC[C@@]21C |  | 21.7 µM (active) |
| Cc1c(C)c2c(c(C)c1O)CCC(C)(COc1ccc(CC3SC(=O)NC3=O)cc1)O2 (stereo not given) | inactive |  |
| S=c1[nH]c2ccccc2s1 | inactive |  |
| Cc1cn([C@H]2C=C[C@@H](CO)O2)c(=O)[nH]c1=O | inactive |  |
| CC(C)c1cccc(C(C)C)c1 | inactive |  |
| COC(=O)CCC(=O)OC | inactive |  |
| NCCOCCOCCN | inactive |  |
| O=C(O)CC(O)(CC(=O)O)C(=O)O | inactive |  |
| CN(C)C(=O)NC1(c2ccccc2)CCN(CC[C@@]2(c3ccc(F)c(F)c3)CN(C(=O)c3ccccc3)CCO2)CC1 | inactive |  |
| Cc1cc(Cc2ccc(N)c(C)c2)ccc1N | inactive |  |
| O=C(N[C@@H](c1ccccc1)[C@@H]1CCCCN1)c1cccc(C(F)(F)F)c1Cl |  | 33.2 µM (active) |
| O=[Si]=O | inactive |  |
| CC(C)COC(=O)CCCCC(=O)OCC(C)C | inactive |  |
| Cc1occc(=O)c1O | inactive |  |
| CCc1cc(C2=C(C(=O)O)N(c3ccccc3C(F)(F)F)S(=O)(=O)c3ccccc32)cc2c1OCO2 | inactive |  |
| CC(N)=O | inactive |  |
| Oc1ccc(O)cc1 | inactive |  |
| CC(=O)[C@@]1(O)CC[C@H]2[C@@H]3CCC4=CC(=O)CC[C@]4(C)[C@H]3CC[C@@]21C | inactive |  |

| SMILES | outcome | AC50 |
| --- | --- | --- |
| CC(=O)CC(c1ccccc1)c1c(O)c2ccccc2oc1=O (stereo not given) | inactive |  |
| C/C=C/c1ccc(OC)cc1 | inactive |  |
| OCC(CO)n1cnc(-c2ccc(F)cc2)c1-c1ccnc(Oc2ccccc2)n1 |  | 11.2 µM (active) |
| CO[C@@H]1COCC[C@@H]1N[C@@H]1CC[C@@](C(=O)N2CCc3ncc(C(F)(F)F)cc3C2)(C(C)C)C1 | inactive |  |
| C#CC(O)C(CC)CCCC (stereo not given) | inactive |  |
| Cc1ccc(C(C)(C)C)c(O)c1 | inactive |  |
| O=C1O[C@H]([C@H](O)CO)C(O)=C1O | inactive |  |
| CCCC(=O)O | inactive |  |
| CCCCC(CC)COP(=O)(OCC(CC)CCCC)OCC(CC)CCCC (stereo not given) | inactive |  |
| O=C(O)CN(CC(=O)O)CC(=O)O | inactive |  |
| O=C(NS(=O)(=O)/C=C/c1cccs1)c1ccc(F)cc1Br |  | 26.6 µM (active) |
| NC1CCCCC1 | inactive |  |
| CCCCCCC(C=O)=Cc1ccccc1 | inactive |  |
| Nc1nc(Cl)nc2c1ncn2[C@H]1C[C@H](O)[C@@H](CO)O1 |  | 1.33 µM (active) |
| CC(=O)S[C@H](C(=O)N[C@H]1Cc2ccccc2[C@H]2CCC[C@@H](C(=O)O)N2C1=O)C(C)C | inactive |  |
| C/C=C/C=C/C(=O)O | inactive |  |
| OCC(O)CO | inactive |  |
| CCCC[C@H]1CN(CC2CCOCC2)C(=O)OC12CCN(C1(C)CCN(C(=O)c3c(C)ncnc3C)CC1)CC2 | inactive |  |
| O=NO | inactive |  |
| NC=O | inactive |  |
